Values joined by “and” are separate entries in the source; they are usually repeats but may differ in a detail not shown here. Equal values may be shown once. Inconclusive results are not listed. More than one record can exist for a structure, and the calls need not agree. Active and inactive are the calls of the source. The call rests on the fitted dose curve; in most records, active means well fitted inhibition curve with a large enough effect; inconclusive means small, poorly fitted or top-dose-only effect; inactive means no such curve, though single readings can be large or run the other way.
On the % scale 0 is the no-effect control and ±100 the full control effect.

Cytochrome P450 3A4 (Homo sapiens), sequence (P08684 whole entry, looked up): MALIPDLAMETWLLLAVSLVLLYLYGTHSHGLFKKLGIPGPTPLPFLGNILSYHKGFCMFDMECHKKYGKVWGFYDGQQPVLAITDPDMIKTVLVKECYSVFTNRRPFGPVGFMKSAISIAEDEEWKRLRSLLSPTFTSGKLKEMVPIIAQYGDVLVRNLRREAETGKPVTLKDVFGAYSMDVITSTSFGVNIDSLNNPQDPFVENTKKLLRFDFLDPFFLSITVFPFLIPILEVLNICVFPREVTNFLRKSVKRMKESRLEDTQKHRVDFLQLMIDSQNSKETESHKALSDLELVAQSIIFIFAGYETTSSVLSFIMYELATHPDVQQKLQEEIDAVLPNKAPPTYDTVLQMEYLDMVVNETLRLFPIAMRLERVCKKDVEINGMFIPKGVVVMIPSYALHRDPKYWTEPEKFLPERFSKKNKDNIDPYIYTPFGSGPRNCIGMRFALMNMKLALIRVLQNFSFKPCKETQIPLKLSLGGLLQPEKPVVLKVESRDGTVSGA
Cytochrome P450 2C9 (Homo sapiens), sequence (P11712 whole entry, looked up): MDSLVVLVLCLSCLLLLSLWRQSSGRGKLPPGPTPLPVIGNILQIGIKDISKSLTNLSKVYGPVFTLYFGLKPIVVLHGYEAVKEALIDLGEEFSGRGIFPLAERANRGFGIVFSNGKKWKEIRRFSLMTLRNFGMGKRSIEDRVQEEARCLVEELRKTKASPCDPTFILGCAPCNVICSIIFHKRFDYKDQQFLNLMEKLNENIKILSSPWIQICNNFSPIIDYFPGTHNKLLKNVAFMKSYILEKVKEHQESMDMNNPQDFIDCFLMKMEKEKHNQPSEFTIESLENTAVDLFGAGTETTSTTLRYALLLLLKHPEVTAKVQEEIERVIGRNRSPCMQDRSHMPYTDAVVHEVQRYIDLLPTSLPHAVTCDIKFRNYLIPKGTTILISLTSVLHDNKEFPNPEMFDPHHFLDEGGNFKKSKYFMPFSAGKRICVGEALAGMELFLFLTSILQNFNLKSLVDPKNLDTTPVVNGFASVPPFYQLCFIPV

One experiment addresses Cytochrome P450 2C9 (Homo sapiens) (UniProt P11712). In words: qHTS Assay for Inhibitors and Substrates of Cytochrome P450 2C9 (AID 883). Further: nearly all actives have a fitted effect of over 60% in size. Further: potency means the concentration at half of the fitted maximal effect. The settings on record: recombinant CYP2C9, luciferin-H luminescence, 60 min; series mostly up to 11.4 µM. The method in brief:
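10nM CYP2C9 + 100uM Luciferin-H (=KM), 25mM KPO4; cpd 10 min 37C; NADPH regen, 60 min 37C; stop/detect with P450 Glo-Buffer 20 min; luminescence. Norm. to 57uM sulphaphenazole as full inhibition.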
Turning to `CN1CCc2nc(-c3ccccc3)c(-c3ccccc3)cc2C1`, the Potency entry was “inactive”.
Turning to `COC(=O)NC(CC(C)=O)c1cccc(F)c1` (stereo not given), the Potency result was “inactive”.
As to `CC(=O)OCC1OC(C#Cc2ccccc2)C=CC1O` (stereo not given), the Potency entry is “inactive”.
On the same count and under the same terms, under `COC(=O)CC1=COC2OCC3=CC[C@@H]1C32` (stereo not given in full) stands “inactive”; under `O=C1C=C[C@@H](O)[C@@H]2[C@H]3C(=O)N(c4ccc(F)cc4F)C(=O)[C@@H]3CC[C@@H]12`, “inactive”.
For `CC(C)CN1CCc2nc(-c3ccccc3)c3c(c2CC1)COC(C)C3` (stereo not given), the Potency entry is “inactive”.
The same measure, in the same setting: under `COC(=O)NC(c1cccc(F)c1)[C@@]1(C(=O)OC)CCCC1=O` (stereo not given in full) stands “inactive”.
Take `CC12C=C(/C=C/c3ccc(F)cc3)C(C)(C1)C(c1ccc(F)cc1)CC2=O` (stereo not given): the Potency entry was “inactive”.
In the case of `COC(=O)NC(c1cccc(C)c1)[C@@]1(C(=O)OC)CCCC1=O` (stereo not given in full), the Potency entry is “inactive”.
Turning to `CCN1C(C)=C(C(=O)OC)C(c2ccccc2)N2C(=O)[C@@]3(C(=O)OC)O[C@@]12C1C(=O)N(C)C(=O)C13` (stereo not given in full), the Potency entry was “inactive”.
The same measure, in the same setting: under `CCOP(=O)(CC(C(C)=O)C(O)c1ccccc1)OCC` (stereo not given) stands “inactive”.
Still for that read-out and setting: under `C#CC(C)OC(=O)c1nnc2c3ccccc3n(COC)c2n1` (stereo not given) stands “inactive”.
Take `CC1(C)Oc2cc3c(cc2O1)OC(C)(C)O3`: the Potency entry was “inactive”.
Turning to `COc1cc(C2NC(C(=O)O)Cc3c2[nH]c2ccccc32)cc(OC)c1OC` (stereo not given), the Potency entry was “inactive”.
The same measure, in the same setting: under `CCOC(=O)OCC1OC(C#CC(C)(C)C)C=CC1OC(=O)OCC` (stereo not given) stands “inactive”; under `COC(=O)NC(CC(C)=O)c1cccs1` (stereo not given), “inactive”; under `CC1CCC2C(=O)N3CCCC3C(=O)N2C1c1ccc(Br)cc1` (stereo not given), 631 nM (active) and inactive.
Regarding `CCC1OCCC=CC1C` (stereo not given), the Potency entry is “inactive”.
The same measure, in the same setting: under `CC(C)CC1OCCC=CC1C` (stereo not given) stands “inactive”.
The same measure, in the same setting: then `COC(=O)NC(c1ccccc1)[C@@]1(C(=O)OC)CCCC1=O` (stereo not given in full), with “inactive”; and `CCOC(=O)[C@]1(C(NC(=O)OC)c2cccc(C)c2)CCCC1=O` (stereo not given in full), with “inactive”.
With `CCOC(=O)OCC1OC(c2ccccc2)C=CC1Oc1ccc2oc(=O)cc(C)c2c1` (stereo not given), the Potency entry is “inactive”.
Take `COC(=O)NC(c1ccco1)[C@@]1(C(=O)OC)CCCC1=O` (stereo not given in full): the Potency result was “inactive”.
On the same count and under the same terms, then `CC1CCC(C(=O)O)NC1c1cccc(N2CCOCC2)c1` (stereo not given), with “inactive”; and `CC1CCC2C(=O)N3C(CCC(C)[C@@H]3c3ccc(-c4ccco4)cc3)C(=O)N2C1c1cccc(N2CCCC2=O)c1` (stereo not given in full), with “inactive”; and `COC(=O)NC(CC(C)=O)c1ccccc1` (stereo not given), with “inactive”.
Regarding `O=C(/C=C/c1ccccc1)N1CCCC1CO` (stereo not given), the Potency result was “inactive”.
Still for that read-out and setting: under `OCC1OC(c2ccccc2)C=CC1Oc1ccc(C2CCCC2)cc1` (stereo not given) stands “inactive”.
Regarding `CC1(C)OC(C(O)(c2cc(F)c(F)c(F)c2)c2cc(F)c(F)c(F)c2)C(C(O)(c2cc(F)c(F)c(F)c2)c2cc(F)c(F)c(F)c2)O1` (stereo not given), the Potency result was “inactive”.
Same read-out and setting: under `CCCCCCC/C=C/C1=CC2(C)CC1(C)C(CCCCCCC)CC2=O` (stereo not given) stands “inactive”.
On the same count and under the same terms, then `COc1cccc(C2NC(C(=O)O)CCC2C)c1` (stereo not given), with “inactive”; and `CCOC(=O)CCCCC1=CC2=CC(=O)C(C)(O)C(=O)C2=CO1` (stereo not given), with “inactive”; and `C=CCc1cccc(C2NC(C(=O)O)CCC2C)c1` (stereo not given), with “inactive”.
Take `Cc1ccc(OC2C(O)COC2/C=C/C#Cc2ccc(C(C)(C)C)cc2)cc1` (stereo not given): the Potency entry was “inactive”.
Same read-out and setting: under `COC(=O)NC(c1ccccc1)[C@]1(C(C)=O)CCCC1=O` (stereo not given in full) stands “inactive”; under `CC(=O)OCC1OC(C#CC2=CCCCC2)C=CC1OC(C)=O` (stereo not given), “inactive”; under `CC1CN2C(CCC(C)C2c2ccc(Br)cc2)C(=O)O1` (stereo not given), “inactive”.
On to `COC(=O)NC(CC(C)=O)c1ccc(Cl)cc1` (stereo not given), for which the Potency entry was “inactive”.
For `CCC(=O)CC(NC(=O)OC)c1ccc(F)cc1` (stereo not given), the Potency entry was “inactive”.
As for `CC(=O)OCC1OC(c2ccc(C(C)=O)cc2)C=CC1OC(C)=O` (stereo not given), the Potency result is “inactive”.

A further experiment has as its target Cytochrome P450 3A4 (Homo sapiens) (UniProt P08684). Description: qHTS Assay for Inhibitors and Substrates of Cytochrome P450 3A4 (AID 884). Further: nearly all actives have a fitted effect of over 50% in size. Conditions: recombinant CYP3A4, Luciferin-PPXE luminescence; series mostly up to 57.1 µM. Put shortly: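 20 nM human CYP3A4 with 25 uM Luciferin-PPXE (at KM) in 200 mM KPO4, preincubated 10 min with compound; NADPH regeneration started a 60 min RT reaction. Luciferin detected by luminescence, normalized to 57 uM ketoconazole as full inhibition.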
Regarding `CN1CCc2nc(-c3ccccc3)c(-c3ccccc3)cc2C1`, the activity change, negative = inhibition was -24.2% [at 11.4 µM] (inactive).
The same measure, in the same setting: under `COC(=O)NC(CC(C)=O)c1cccc(F)c1` (stereo not given) stands -53.6% [at 11.4 µM] (inactive); under `CC(=O)OCC1OC(C#Cc2ccccc2)C=CC1O` (stereo not given), -14.6% [at 11.4 µM] (inactive); under `COC(=O)CC1=COC2OCC3=CC[C@@H]1C32` (stereo not given in full), -15.8% [at 11.4 µM] (inactive).
On to `O=C1C=C[C@@H](O)[C@@H]2[C@H]3C(=O)N(c4ccc(F)cc4F)C(=O)[C@@H]3CC[C@@H]12`, for which the activity change, negative = inhibition was -59.6% [at 11.4 µM] (inactive).
Same read-out and setting: then `CC(C)CN1CCc2nc(-c3ccccc3)c3c(c2CC1)COC(C)C3` (stereo not given), with -18.5% [at 11.4 µM] (inactive); and `COC(=O)NC(c1cccc(F)c1)[C@@]1(C(=O)OC)CCCC1=O` (stereo not given in full), with -15.7% [at 11.4 µM] (inactive).
The same measure, in the same setting: then `CC12C=C(/C=C/c3ccc(F)cc3)C(C)(C1)C(c1ccc(F)cc1)CC2=O` (stereo not given), with -18.4% [at 11.4 µM] (inactive).
Still for that read-out and setting: then `COC(=O)NC(c1cccc(C)c1)[C@@]1(C(=O)OC)CCCC1=O` (stereo not given in full), with -25.8% [at 11.4 µM] (inactive); and `CCN1C(C)=C(C(=O)OC)C(c2ccccc2)N2C(=O)[C@@]3(C(=O)OC)O[C@@]12C1C(=O)N(C)C(=O)C13` (stereo not given in full), with -27.7% [at 11.4 µM] (inactive).
With `CCOP(=O)(CC(C(C)=O)C(O)c1ccccc1)OCC` (stereo not given), the activity change, negative = inhibition is -15.8% [at 11.4 µM] (inactive).
Regarding `C#CC(C)OC(=O)c1nnc2c3ccccc3n(COC)c2n1` (stereo not given), the activity change, negative = inhibition was -23.2% [at 11.4 µM] (inactive).
Still for that read-out and setting: under `CC1(C)Oc2cc3c(cc2O1)OC(C)(C)O3` stands -26.4% [at 11.4 µM] (inactive); under `COc1cc(C2NC(C(=O)O)Cc3c2[nH]c2ccccc32)cc(OC)c1OC` (stereo not given), -17.2% [at 11.4 µM] (inactive).
`CCOC(=O)OCC1OC(C#CC(C)(C)C)C=CC1OC(=O)OCC` (stereo not given): the activity change, negative = inhibition was -18.5% [at 11.4 µM] (inactive).
On the same count and under the same terms, under `COC(=O)NC(CC(C)=O)c1cccs1` (stereo not given) stands -9.41% [at 11.4 µM] (inactive).
With `CC1CCC2C(=O)N3CCCC3C(=O)N2C1c1ccc(Br)cc1` (stereo not given), the activity change, negative = inhibition was -43.7% [at 11.4 µM] (inactive) and -27.2% [at 11.4 µM] (inactive).
Consider `CCC1OCCC=CC1C` (stereo not given), for which the activity change, negative = inhibition is -15% [at 11.4 µM] (inactive).
With `CC(C)CC1OCCC=CC1C` (stereo not given), the activity change, negative = inhibition is -2.57% [at 11.4 µM] (inactive).
On the same count and under the same terms, then `COC(=O)NC(c1ccccc1)[C@@]1(C(=O)OC)CCCC1=O` (stereo not given in full), with -15.7% [at 11.4 µM] (inactive).
With `CCOC(=O)[C@]1(C(NC(=O)OC)c2cccc(C)c2)CCCC1=O` (stereo not given in full), the activity change, negative = inhibition was -23.1% [at 11.4 µM] (inactive).
Same read-out and setting: then `CCOC(=O)OCC1OC(c2ccccc2)C=CC1Oc1ccc2oc(=O)cc(C)c2c1` (stereo not given), with -10.6% [at 11.4 µM] (inactive); and `COC(=O)NC(c1ccco1)[C@@]1(C(=O)OC)CCCC1=O` (stereo not given in full), with -10.6% [at 11.4 µM] (inactive); and `CC1CCC(C(=O)O)NC1c1cccc(N2CCOCC2)c1` (stereo not given), with -10.3% [at 11.4 µM] (inactive).
As for `CC1CCC2C(=O)N3C(CCC(C)[C@@H]3c3ccc(-c4ccco4)cc3)C(=O)N2C1c1cccc(N2CCCC2=O)c1` (stereo not given in full), the activity change, negative = inhibition was 13.4% [at 11.4 µM] (inactive).
Consider `COC(=O)NC(CC(C)=O)c1ccccc1` (stereo not given), for which the activity change, negative = inhibition was -12.9% [at 11.4 µM] (inactive).
On the same count and under the same terms, under `O=C(/C=C/c1ccccc1)N1CCCC1CO` (stereo not given) stands -20.7% [at 11.4 µM] (inactive); under `OCC1OC(c2ccccc2)C=CC1Oc1ccc(C2CCCC2)cc1` (stereo not given), -14.3% [at 11.4 µM] (inactive); under `CC1(C)OC(C(O)(c2cc(F)c(F)c(F)c2)c2cc(F)c(F)c(F)c2)C(C(O)(c2cc(F)c(F)c(F)c2)c2cc(F)c(F)c(F)c2)O1` (stereo not given), -15% [at 11.4 µM] (inactive).
Take `CCCCCCC/C=C/C1=CC2(C)CC1(C)C(CCCCCCC)CC2=O` (stereo not given): the activity change, negative = inhibition was -15% [at 11.4 µM] (inactive).
With `COc1cccc(C2NC(C(=O)O)CCC2C)c1` (stereo not given), the activity change, negative = inhibition was -16.8% [at 11.4 µM] (inactive).
For `CCOC(=O)CCCCC1=CC2=CC(=O)C(C)(O)C(=O)C2=CO1` (stereo not given), the activity change, negative = inhibition is -20.4% [at 11.4 µM] (inactive).
On the same count and under the same terms, under `C=CCc1cccc(C2NC(C(=O)O)CCC2C)c1` (stereo not given) stands -20.1% [at 11.4 µM] (inactive); under `Cc1ccc(OC2C(O)COC2/C=C/C#Cc2ccc(C(C)(C)C)cc2)cc1` (stereo not given), -23% [at 11.4 µM] (inactive) and -25.5% [at 11.4 µM] (inactive); under `COC(=O)NC(c1ccccc1)[C@]1(C(C)=O)CCCC1=O` (stereo not given in full), -20.1% [at 11.4 µM] (inactive).
The same measure, in the same setting: under `CC(=O)OCC1OC(C#CC2=CCCCC2)C=CC1OC(C)=O` (stereo not given) stands -27.5% [at 11.4 µM] (inactive); under `CC1CN2C(CCC(C)C2c2ccc(Br)cc2)C(=O)O1` (stereo not given), -15.8% [at 11.4 µM] (inactive) and -28.1% [at 11.4 µM] (inactive).
The same measure, in the same setting: then `COC(=O)NC(CC(C)=O)c1ccc(Cl)cc1` (stereo not given), with -19.1% [at 11.4 µM] (inactive).
Turning to `CCC(=O)CC(NC(=O)OC)c1ccc(F)cc1` (stereo not given), the activity change, negative = inhibition is -17.9% [at 11.4 µM] (inactive).
The same measure, in the same setting: under `CC(=O)OCC1OC(c2ccc(C(C)=O)cc2)C=CC1OC(C)=O` (stereo not given) stands -20.5% [at 11.4 µM] (inactive).

The values are drawn from PubChem BioAssay (NCATS).
